From ChEMBL document CHEMBL3988442, “University of Dundee, Small-Polar-MMV Screening Library” (2021)
In all, about 38,000 compounds went through this assay and about 1,200 (3.2%) showed an effect of 50% or more. The median lay at about -58%. The sample as a whole holds a higher share of strong results than the screen did.

Test system: Plasmodium falciparum
Assay: Calibr Malaria Delayed Death Assay SOP
Type: functional, organism-based
Design: scale not given: in the data most compounds retested in dose-response had high values
Conditions: concentration 4.99e-06 (unit not given; other assays of the set use mol/L)

Row | SMILES | Percent Effect [%]
1 | O=C(O)C1(Cc2ccccc2F)CCCN(c2ncnc3[nH]ccc23)C1 (stereo not given) | -54.27
2 | NC(=O)C1CCN(c2ncccc2C(=O)N2CCc3ccccc32)C1 (stereo not given) | -5.535
3 | Cc1ccc(N2CC[C@H]3CO[C@H](CN(C)Cc4ccco4)[C@H]3C2)nn1.O=C(O)C(F)(F)F.O=C(O)C(F)(F)F | -41.04
4 | COCCC(=O)N1CCC2(CN(Cc3cccc(Cl)c3)C2)C1 | -141.8
5 | Cn1nccc1-c1nnn2c1COC(CNCc1nccs1)C2.O=C(O)C(F)(F)F (stereo not given) | -38.88
6 | O=C(CN1CCc2onc(-c3ccccc3F)c2C1)NC1CC1 | -100.2
7 | CC(=O)NCc1ccc(C(=O)N2CCCC(n3cncn3)C2)o1 (stereo not given) | -131.6
8 | Cc1cnn(Cc2ccc(NC(=O)N3CCCC3)cc2)c1 | -108.6
9 | CC(C)(C)OCC1CN(CC2CC2)S(=O)(=O)c2cnccc2O1 (stereo not given) | -18.82
10 | CCn1cc(S(=O)(=O)N2CCCC2c2ccc(C)o2)cn1 (stereo not given) | -154.6
11 | CCC(CC)CN1CCN(CC(=O)Nc2cccc3nsnc23)CC1 | -38.36
12 | Cc1cccc(N2CCN(C(=O)CNCCn3cc(C)cn3)CC2)c1 | -74.29
13 | Cc1ccc(S(=O)(=O)N2CCN(Cc3ccncc3)CC2)c(Cl)c1 | 0.628
14 | COCc1ncc(CN(CCN(C)C)Cc2ccc(C)s2)cn1 | 1.94
15 | CN1CCN(Cc2ccc(F)cc2)Cc2cccnc21 | -11.04
16 | CC(C)c1nc(C2CCCN(C(=O)CCn3ccccc3=O)C2)no1 (stereo not given) | -110.1
17 | CC(C)c1nc(CN2CCOC(CNc3cccnn3)C2)cs1 (stereo not given) | -68.41
18 | CC(C)c1nnc2sc(CC3CN(C(C)C)CCO3)nn12 (stereo not given) | -105.6
19 | Cc1ccc(S(=O)(=O)N2CCC(O)(CN(C)C)C2)cc1 (stereo not given) | 49.75
20 | COCCN1CCC(c2nc3ccc(NC(C)C)cn3n2)CC1.O=C(O)C(F)(F)F | -58.6

Row | SMILES | Percent Effect [%]
21 | Cc1ccc(N2CC[C@H](OCC3CC3)[C@@H]2Cc2cccnc2)nn1.O=C(O)C(F)(F)F | -86.08
22 | CN1CCCN(c2nc(C3CCCC3)nc3c2cnn3C)CC1 | -58.12
23 | CN(C)CC1(O)CCCN(C(=O)Cn2nc3ccccc3n2)CC1 (stereo not given) | -95.76
24 | CNC(=O)c1ccc(C(=O)N2CCCC(n3ccnc3C)C2)cn1 (stereo not given) | -171.6
25 | CC(c1ccc(F)cc1F)N1CCN(Cc2nccn2C)CC1 (stereo not given) | -23.71
26 | CNCc1nc(-c2ccc3c(c2)OCO3)c[nH]1.Cl.Cl | -83.48
27 | COc1c(C)cnc(CN2CCn3c(nnc3C3CC3)C2)c1C | -38.06
28 | O=C(NCCN1CCC(c2cccs2)CC1)c1ccc(F)cc1Cl | -24.2
29 | OC1(CN2CCCC2)CCCN(Cc2c[nH]c(CC3CCCC3)n2)C1 (stereo not given) | 36.89
30 | CC1=N[C@@]2(CC[C@@H]3CN(Cc4ccccc4F)C[C@@H]32)C(=O)N1CC1CC1.O=C(O)C(F)(F)F | 66.32
31 | FC(F)(F)c1ccc2nc([C@H]3CCN(C4CCCCC4)C3)[nH]c2c1 | 83.6
32 | CCOCC(O)CN1CCN(C(=O)c2ccc(OC)cc2)CC1 (stereo not given) | -30.2
33 | O=C(CCn1cncn1)NC1CCc2nccn2C1 (stereo not given) | -109.9
34 | CC(O)CN1CCC(CNCc2cccc(OC(C)C)c2)CC1 (stereo not given) | 61.47
35 | COC[C@@H]1CCC[C@]12CN(S(=O)(=O)c1cn(C)cn1)CCO2 | -139.4
36 | Cc1cn2c(n1)C(CNCc1cccc3c1OCO3)CCC2 (stereo not given) | 81.04
37 | O=C(NCCc1csc(-c2ncccn2)n1)c1cnn2c1CCCC2 | -31.93
38 | NCCc1nc(N(Cc2nccs2)C2CC2)c2ccccc2n1 | -61.5
39 | O=C(C[S+]([O-])Cc1cccc(Cl)c1)NC1CCCC1 (stereo not given) | -107.7
40 | O=C(CN1CCCC(c2ccn[nH]2)C1)Nc1nc2c(s1)CCC2 (stereo not given) | 89.1

Row | SMILES | Percent Effect [%]
41 | Cc1nc(CN(C)C2CCN(CC3CCOCC3)C2)no1 (stereo not given) | -100.7
42 | CC(C)CC(CO)NS(=O)(=O)Cc1ccon1 (stereo not given) | -57.79
43 | Cc1cccc(N2CCCC3(C2)CN(c2nncs2)CCO3)c1 (stereo not given) | -92.55
44 | CCC[C@H]1CN(c2nc(CO)cs2)C[C@@H]1NC(=O)C1(COC)CC1 | 71.28
45 | CS(=O)(=O)NC1CCN(C(=O)NCc2cccnc2)CC1 | -62.74
46 | CCOC[C@@]12CCC[C@@H]1CN(C(=O)c1ccc(OC)cc1)C2 | -67.65
47 | Oc1ccc(Cl)cc1CNCc1ccccc1Cl | 75.8
48 | Cc1ccc2nc(CN3CCCCC3CCn3cccn3)cn2c1 (stereo not given) | -67.34
49 | CCn1c(N)nc2cc(C(=O)NCCc3ccccc3F)cnc21 | -271.4
50 | Cc1cccc(S(=O)(=O)N2Cc3nccn3CC(CN(C)C)C2)c1 (stereo not given) | 1.767
51 | CC(O)CNCc1ccccc1C(F)(F)F.Cl (stereo not given) | -50.42
52 | Cc1ccc(CNC(c2cccc(F)c2)c2nccn2C)o1.Cl (stereo not given) | 35.29
53 | Cn1cc(CNCCNC(=O)Cc2ccccc2)c(-c2cccnc2)n1 | 7.378
54 | CCC(CC)CN1CCC2(CCCN(c3ncccn3)C2)C1 (stereo not given) | 60.59
55 | CCn1nc(C)c2ccn(CC(=O)NC(C)C)c(=O)c21 | -79.05
56 | CC(C)NC(=O)N1CC[C@@H]2CN(S(C)(=O)=O)CCO[C@@H]2C1 | -58.18
57 | CC(C)S(=O)(=O)CCN1CCc2c(ncn2C2CC2)C1 | -95.89
58 | Cc1cnn(CCCNCc2csc(COc3ccccc3)n2)c1 | 70.2
59 | Cc1cc(SCC(N)=O)nc(-c2ccc(F)cc2)n1 | 0.2782
60 | CN(C)CCN1CCO[C@H]2CN(Cc3ccccn3)C[C@H]21.O=C(O)C(F)(F)F.O=C(O)C(F)(F)F.O=C(O)C(F)(F)F.O=C(O)C(F)(F)F | 8.318
